Assay outcomes deposited in PubChem BioAssay by The Scripps Research Institute Molecular Screening Center.
CHRM1 antagonist = human CHRM1 antagonism. CHO-K1 hM1, Fluo-8 calcium fluorescence, ACh EC80 antagonist. actives 1.3% (n = 360,000). inhibition, % at 3 µM. P11229;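 active means percent inhibition above its own plate's cutoff, namely the mean of that plate's compound wells plus 3 SD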;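 further: peak over basal fluorescence ratio during 140 s after agonist addition; 0% = ACh EC80 plus DMSO and 100% = DMSO alone without agonist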
Target sequence (P11229 whole entry, looked up): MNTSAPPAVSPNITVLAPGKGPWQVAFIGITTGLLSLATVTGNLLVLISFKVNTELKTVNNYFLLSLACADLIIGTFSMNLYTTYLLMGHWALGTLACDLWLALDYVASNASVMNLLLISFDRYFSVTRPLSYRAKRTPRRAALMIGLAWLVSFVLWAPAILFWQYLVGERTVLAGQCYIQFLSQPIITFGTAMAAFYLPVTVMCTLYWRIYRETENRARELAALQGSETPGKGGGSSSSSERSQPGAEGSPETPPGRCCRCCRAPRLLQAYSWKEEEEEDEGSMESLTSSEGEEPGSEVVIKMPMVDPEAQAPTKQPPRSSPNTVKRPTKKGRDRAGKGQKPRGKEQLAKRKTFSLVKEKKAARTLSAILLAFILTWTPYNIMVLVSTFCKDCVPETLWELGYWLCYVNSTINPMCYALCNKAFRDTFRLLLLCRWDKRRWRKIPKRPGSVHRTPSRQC
CHO-K1 Ca antag = M1 antagonist counterscreen hit in parental CHO-K1 cells; inhibition, % at 3 µM; actives 0.6% (n = 360,000); ATP-induced calcium, Fluo-8 fluorescence; AID 602250;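 active means inhibition above a per-plate cutoff, the plate's mean sample inhibition plus 3 SD, cut at about 24% in these data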;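 further: 0% = DMSO plus EC80 ATP and 100% = DMSO alone without ATP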
CHO-K1 Ca ag = counter-screen for M1 agonists: effect in parental CHO-K1 cells. actives 0.48% (n = 360,000). Fluo-8 calcium fluorescence; scaled to maximal ATP response, vehicle zero. activation, % at 3 µM. AID 602248; in the data active means activation above about 15%;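 further: untransfected CHO-K1 host cells lacking M1 receptor as counterscreen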
M1 PAM = positive allosteric modulators of human M1 muscarinic receptor | P11229 | CHO-K1 hM1, Fluo-8 calcium fluorescence, ACh EC20; 0% = ACh EC20, 100% = maximal ACh | activation, % at 3 µM | actives 0.088% (n = 360,000) | AID 588819; in the data active means activation above about 19%, passing the limit was not always enough
M1 PAM parental = nonselective activator or artifact in parental CHO-K1 calcium assay; ATP EC20, Fluo-8 calcium fluorescence; 0% at ATP EC20, 100% at ATP max; activation, % at 3 µM; actives 0.02% (n = 360,000);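 active means activation above the run cutoff, the mean activation of all test compounds plus 3 SD, cut at about 40% in these data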;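 further: peak over basal fluorescence ratio in a 140 s read after ATP addition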
M1 ag = activates human CHRM1 receptor | P11229 | CHO-K1 hM1, Fluo-8 calcium fluorescence, agonist mode; 0% DMSO, 100% acetylcholine EC100 | activation, % at 3 µM | actives 0.33% (n = 360,000) | AID 588814;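 active means activation above the run's mean compound activation plus 3 SD, cut at about 16% in these data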;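 further: peak over basal fluorescence ratio within a 140 s kinetic read after compound addition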
An asterisk follows results filed as active; / = no result given; ! = a repeat was not active. A selection: hits, their analogues and other compounds. The true share with any hit is near 2.4%.

SMILES	CHRM1 antagonist	CHO-K1 Ca antag	CHO-K1 Ca ag	M1 PAM	M1 PAM parental	M1 ag
CN(C)C(=O)CSc1nnc(-c2cc(-c3cccs3)nc3ccccc23)o1	-3	27*	1	6	-2	-1
O=C(Cn1cncn1)NCCCc1ccccc1	-14	-2	1	14	0	-1
Cc1ccccc1C(=O)N(C)c1ccccc1C(=O)NCc1ccccc1	-12	0	3	4	-6	0
N#Cc1c(-c2ccccc2Cl)cc(C2CC2)nc1N	-3	-17	25*	8	43*	42*
Cc1cc(-c2cn3ccccc3n2)c(C)n1-c1ccccc1	34*	-6	0	-19	-14	-6
CCOC(=O)C1=C[C@@H](CC)N(S(=O)(=O)c2ccc([N+](=O)[O-])cc2)[C@H]1c1ccccc1	17	6	5	-15	16	-6
COc1ccc(-c2cn(-c3ccc(OC)cc3)c3[n+]2-c2ccccc2CC3)cc1	21	9	1	-13	14	-15
O=C(CCC1CCCC1)NCCS(=O)(=O)N1CCN(c2ccccc2)CC1	-5	-4	4	9	4	3
C=CCc1cccc(/C=N/NC(=O)c2ccccc2Br)c1O	-3	-16	1	10	44*	-8
CCCCn1c(N)c(N(CC)C(=O)CCc2ccccc2)c(=O)[nH]c1=O	-7	2	0	13	20	-2
CN(C)CCNc1nc(-c2ccccc2)nnc1C(F)(F)F	-18	46*	6	-2	2	0
Cc1ccc(C(=O)CN(CCCC(N)=O)S(=O)(=O)c2ccc([N+](=O)[O-])cc2)cc1	-2	7	-1	14	-15	-7
COc1ccc(C(=O)/C=C2\C(=O)Nc3ccc(Br)cc32)cc1	20	13	4	12	9	19*
CC(C)CNC(=O)C1CCN(S(=O)(=O)c2ccc3c(c2)OCCO3)CC1	-17	-3	1	11	13	-1
Cc1ccc(S(=O)(=O)N2Cc3ccccc3CC2C(=O)N(C)C)cc1 (stereo not drawn)	-12	-2	1	8	2	-4
NC(=O)c1ccsc1NC(=O)COC(=O)/C=C/c1ccccc1	50*	27*	15	-23	-18	1
COc1ccc(NC(=S)N2CCN(C(=O)c3ccco3)CC2)cc1OC	-17	-2	0	19	14	1
O=[N+]([O-])c1ccc(Cl)c(CN2CCN(c3ncccn3)CC2)c1	-27	-3	0	15	16	-8
CCOc1ccc(-c2cc(C(=O)N/N=C/c3cccnc3)c3ccccc3n2)cc1	-5	13	24*	-4	-1	7
Cc1noc(C)c1CSCC(=O)Nc1nc(-c2ccc(F)c(F)c2)cs1	35*	17	6	-16	-24	-1
NC(=O)CSc1nnc(-c2ccncc2)o1	-6	-2	0	8	22	-3
CCCC(=O)N1CCN(c2ccc(NC(=O)c3cccs3)cc2Cl)CC1	-4	-1	0	9	11	-8
O=C(Nc1ccn(CCCN2CCN(Cc3cccc4ccccc34)CC2)c(=O)n1)OCc1ccccc1	30*	-1	4	-24	12	-3
N#Cc1ccc(CN2CCN(C(=O)CNC(=O)Cc3cccc4ccccc34)CC2)cc1	2	-6	9	-9	6	23*
CN1CCN(c2ccncc2S(=O)(=O)N2CCCCC2)CC1	27*	-6	1	-12	11	-5
SMILES	CHRM1 antagonist	CHO-K1 Ca antag	CHO-K1 Ca ag	M1 PAM	M1 PAM parental	M1 ag
Cc1cc(C(=O)CN2C(=O)NC(CC(C)C)C2=O)c(C)n1C1CC1 (stereo not drawn)	-4	7	1	2	-6	-1
Cc1c(OCC(=O)N2CCC(C(=O)O)CC2)ccc2c3c(c(=O)oc12)CCCC3	-4	2	0	1	-11	0
CCc1nc2ccc(C(=O)N3CCN(c4cccc(C(F)(F)F)c4)CC3)cc2nc1CC	47*	-17	0	-23	18	-6
C[C@H](CO)N1C[C@H](C)[C@@H](CN(C)S(C)(=O)=O)Oc2ccc(N(C)C)cc2C1=O	-2	1	1	5	5	-2
Fc1cccc(NC(=S)NCCc2ccccc2)c1	10	11	5	-6	6	-3
CCOC(=O)C(C(=O)OCC)c1cc(Br)c2noc3c2c1C(=O)c1ccccc1-3	35*	23	8	2	12	8
Cc1ccc(NC(=O)CC2SC(=Nc3ccc(O)cc3)NC2=O)cc1 (stereo not drawn)	-9	1	0	10	13	-3
O=C(c1cc([N+](=O)[O-])ccc1N1CCOCC1)N1CCN(c2ccc([N+](=O)[O-])cc2)CC1	32*	-14	1	-11	3	-6
CC(=O)c1nn(-c2cccc(Br)c2)cc1C(=O)c1ccc2ccccc2c1	35*	9	1	4	6	-2
CN(C)S(=O)(=O)c1ccc(Cl)c(C(=O)NNC(=O)Cn2ccc(C(F)(F)F)n2)c1	-15	-6	0	14	4	-2
CCN(CC)CCOC(=O)C1(c2ccccc2)CCCC1	100*	-7	3	-24	16	-9
COC(=O)N(C)C[C@H]1OCc2cnnn2CCCC(=O)N([C@@H](C)CO)C[C@H]1C	-6	-12	1	0	28	-4
CC(Sc1nnc(-c2cccs2)n1-c1ccccc1)C(=O)NCc1ccc2c(c1)OCO2 (stereo not drawn)	-1	24*	0	6	-8	-2
S=C(Nc1ccccc1)Nc1ccc(Cl)cn1	37*	-2	4	-13	8	-5
COc1cc(OC)c(OC)cc1CNCCSc1nnnn1C	-8	1	19*	5	11	-8
C/C(=N\N1C(=O)CSC1=S)c1ccc(Br)cc1	1	4	19*	1	7	-6
O=C(OCn1nnc2ccccc2c1=O)c1ccc(S(=O)(=O)N2CCOCC2)cc1	-4	-8	2	5	17	-4
COc1cc(CNCc2ccc(Br)cc2)cc(OC)c1	7	18	15*	-7	-12	1
Nc1nc2cc(S(=O)(=O)N3CCOCC3)ccc2o1	-12	-6	0	6	9	-2
OC1C(O)C(O)C(O)C(O)C1O (stereo not drawn)	100*!	-2	0	-1	8	-1
CN(CC(=O)Nc1c(Cl)cccc1Cl)C(=O)C1CC(=O)N(Cc2ccccc2)C1 (stereo not drawn)	3	6	1	1	-11	-1
